Shiga inhibitor – Shiga toxin inhibition | Vero cells, Shiga toxin protein synthesis inhibition reporter | inhibition, % at 38.7 µM | hit rate 9.2% among 290,000 | AID 2315; in the data active = inhibition mostly above about 28%, no sharp cut-off; inactive = mostly below about 43%
AmpC detergent – AmpC beta-lactamase inhibition with detergent present; P00811; AmpC hydrolysis of nitrocefin, absorbance 480 nm, 0.01% Triton; Potency, µM (series often up to 114 µM), most hits filed as inhibitors; hit rate 0.041% among 370,000; also: nearly all actives have a fitted effect of over 25% in size
Target sequence (P00811 whole entry, looked up): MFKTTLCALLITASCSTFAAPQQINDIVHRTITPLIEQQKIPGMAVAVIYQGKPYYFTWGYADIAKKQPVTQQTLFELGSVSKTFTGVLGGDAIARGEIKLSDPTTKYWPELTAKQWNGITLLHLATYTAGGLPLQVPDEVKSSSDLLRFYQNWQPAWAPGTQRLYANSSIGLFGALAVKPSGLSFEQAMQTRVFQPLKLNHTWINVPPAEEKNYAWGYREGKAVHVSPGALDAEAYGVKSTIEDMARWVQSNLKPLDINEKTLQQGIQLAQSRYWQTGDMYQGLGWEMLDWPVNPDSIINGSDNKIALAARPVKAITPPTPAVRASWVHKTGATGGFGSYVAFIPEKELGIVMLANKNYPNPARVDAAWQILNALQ
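AmpC (5.3 nM in the dispensed reagent) in 20 mM phosphate pH 7.0 with 0.01% (detergent screen) or 0.0001% Triton X-100 was preincubated with compounds for 15 min at room temperature. Nitrocefin was then added from an 800 uM solution, and hydrolysis was followed at 480 nm.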
CHX counter – counter-screen hit for Shiga toxin inhibitors, cycloheximide | max response, % | hit rate 12% among 300,000 | cell reporter, cycloheximide protein synthesis inhibition counterscreen; in the data active = max response mostly above about 13%, no sharp cut-off; inactive = mostly below about 14%; also: read at 38.3 µM for the half of the compounds with a filed dose
AmpC inh no detg – AmpC beta-lactamase inhibition without detergent | P00811 | AmpC nitrocefin hydrolysis, absorbance 480 nm, 0.0001% Triton | Potency, µM (titrated, usually from 57.1 µM), actives largely listed as inhibitors | hit rate 0.52% among 330,000; also: nearly all actives have a fitted effect of over 20% in size
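20 mM phosphate pH 7.0 + 0.01% (detergent screen) or 0.0001% Triton X-100; 5.3 nM AmpC reagent; cpd preinc 15 min RT; nitrocefin (800 uM stock) to start; A480 q20 s × 4 min; Activity was normalised to no-enzyme and no-compound control wells.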
NS1 inh – influenza NS1 inhibition. hit rate 0.4% among 270,000. AID 2326. Potency, µM (top dose mostly 46.1 µM); calls by dose curve; also: actives are rising curves; nearly all actives have a fitted effect of over 50% in size
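Growth recovery, yeast-based: influenza A NS1 expressed in S. cerevisiae causes slow growth, and suppressors are detected by OD600. The parent strain without NS1 is used as positive control.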
Large screens that a line does not name were inactive. The full list was thinned out, with hits kept by preference. Unless noted, calls follow the shape of the dose curve; as a rule, active = well fitted curve in the direction sought with a large enough effect; inconclusive = small, poorly fitted or top-dose-only effect, or another doubt; inactive = no such curve, though single readings can be large; an effect the other way counts as inactive or inconclusive.

COc1cc2ccccc2cc1C(=O)Nc1ccc(N2CCN(C)CC2)cc1	CHX counter 43
O=C(c1cccc2ccccc12)C1CCCN(C(=O)c2ccc(N3CCOCC3)cc2)C1 (stereo not drawn)	none
Cc1ccc(CNC(=O)Cn2c(=O)n(-c3ccc(C)c(F)c3)c(=O)c3sc4ccccc4c32)cc1	none (no result: Shiga inhibitor, CHX counter, AmpC inh no detg, NS1 inh)
Cc1ccc2c(c1)NC(=O)CC(c1ccccc1)=N2	Shiga inhibitor 63, CHX counter 40
Cc1ccc(CSc2nncn3c2cc2sccc23)cc1	none (no result: Shiga inhibitor, CHX counter, AmpC inh no detg, NS1 inh)
Cc1ccc(OCC(=O)Nc2cccc3ccccc23)c([N+](=O)[O-])n1	none (no result: Shiga inhibitor, AmpC detergent, CHX counter, NS1 inh)
CC(=O)Nc1ccc(-n2c(C)ccc2-c2ccccc2)cc1	none
Nn1c(SCC(=O)Nc2ccc(F)cc2F)nnc1C1CCCCC1	Shiga inhibitor 55, CHX counter 42
CS/C(N)=N/N=C/c1ccc2c(c1)OCO2	Shiga inhibitor 71.0, CHX counter 25.1
COCCN(C)C(=O)CC1C(=O)NCCN1CC(c1ccccc1)c1ccccc1 (stereo not drawn)	none
CCOc1ccc(C2C(C(=O)c3cccs3)=C(O)C(=O)N2CCN2CCOCC2)cc1 (stereo not drawn)	Shiga inhibitor 25, CHX counter 28
O=C(COc1ccc(Br)cc1Cl)NC(=S)Nc1ccccn1	Shiga inhibitor 115, CHX counter 76
COc1ccccc1CN1CCN(Cc2nc(-c3cccs3)no2)CC1	Shiga inhibitor 85, CHX counter 50
Cc1ccc(-c2noc(CNS(=O)(=O)c3ccccc3)n2)cc1	Shiga inhibitor 39, CHX counter 43
COCC(=O)Nc1ccc(C(=O)Nc2ccccc2Cl)cc1	Shiga inhibitor 92, CHX counter 33
COc1cc(SC)ccc1C(=O)Nc1ccc(C)cc1	Shiga inhibitor 69, CHX counter 36
O=C(CCCOc1ccccc1)Nc1nc2ccccc2[nH]1	Shiga inhibitor 68.4, CHX counter 33.8 (no result: NS1 inh)
Cc1ccccc1-c1nnc(SCC(=O)N2CCCc3ccccc32)o1	none (no result: Shiga inhibitor, CHX counter, AmpC inh no detg, NS1 inh)
Nc1nonc1C(=O)N/N=C/c1ccc(Br)o1	Shiga inhibitor 72, CHX counter 39
COc1ccc(S(=O)(=O)N2CCN(CC(=O)NCCc3cccs3)CC2)cc1	none (no result: Shiga inhibitor, CHX counter, NS1 inh)
Nn1c(SCc2ccc([N+](=O)[O-])cc2)nc2ccccc2c1=O	NS1 inh inconclusive
Cn1ccnc1-c1ccc(-c2nccn2C)cc1	none
Cc1cccc(COc2ccc(/C=N/NC(=O)c3nnn(-c4nonc4N)c3COc3ccc(F)cc3)cc2)c1	CHX counter 16.5
COc1ccc(C(=O)NCCc2cn3ccccc3n2)cc1	Shiga inhibitor 43.1
CSc1cccc(NC(=O)c2nnn(CC(=O)Nc3cc(C)cc(C)c3)c2N)c1	none
O=C(NCc1ccco1)c1ccc(COc2ccc(Cl)cc2)cc1	none
Cn1cc(Br)c(C(=O)Nc2nccs2)n1	Shiga inhibitor 42.9, CHX counter 26.8
O=C(N/N=C/c1c[nH]c2ccccc12)c1cccc(Cl)c1	Shiga inhibitor 46, CHX counter 47
CCN(CC)Cc1c(C(=O)N/N=C/c2cccc(OCc3cccc(Cl)c3)c2)nnn1-c1nonc1N	none
O=C(c1cc2ccccc2oc1=O)N(Cc1ccc(F)cc1)C1CCS(=O)(=O)C1 (stereo not drawn)	Shiga inhibitor 130, CHX counter 64
CC(C)(C)c1cc(NC(=O)Nc2ccc(Cl)cc2Cl)no1	Shiga inhibitor 78, CHX counter 19
CC(C)(C)C(=O)Cn1ncc(N2CCOCC2)c(Cl)c1=O	Shiga inhibitor 32, CHX counter 17
O=C(O)C1CCCCC1C(=O)Nc1ccc2c(c1)OCCO2 (stereo not drawn)	Shiga inhibitor 102, CHX counter 34
Cc1nn2c(=O)cc(COC(=O)c3ccccc3NC(=O)c3cccs3)nc2s1	none (no result: Shiga inhibitor, CHX counter, AmpC inh no detg, NS1 inh)
CCN(CC(=O)NC1CC1)S(=O)(=O)c1ccccc1	none
CN1CCN(NC(=O)c2ccc(Cl)c([N+](=O)[O-])c2)CC1	AmpC detergent inconclusive
O=C(CCN1C(=O)C2CCCCC2C1=O)Nc1ccc(Br)cc1F (stereo not drawn)	none (no result: Shiga inhibitor, CHX counter, NS1 inh)
CCCn1c(SCC(=O)N2CC(=O)Nc3ccccc32)n[nH]c1=O	none (no result: Shiga inhibitor, AmpC detergent, CHX counter, NS1 inh)
Cc1ccc2[nH]c(O)c(N=Nc3nc4ccccc4s3)c2c1	none
CN(c1ccccc1)c1nc(N)c([N+](=O)[O-])c(N2CCCC2)n1	Shiga inhibitor 81, CHX counter 37
Cc1ccccc1CN1CCN(C(=O)c2cccc3ccccc23)CC1	none
CC(=O)Nc1nc2ccccc2n1CCN1CCOCC1	AmpC detergent inconclusive
CCOC(=O)c1[nH]nc(C(=O)c2ccc(Br)cc2)c1O	Shiga inhibitor 63
O=C(Nc1ccccc1)Nc1cccc2cccnc12	Shiga inhibitor 122, CHX counter 36
Cc1cc(C)cc(C(=O)N(C)[C@H](Cc2ccc(-c3ccccc3)cc2)C(=O)N[C@@H](Cc2c[nH]c3ccccc23)C(=O)O)c1	none (no result: AmpC detergent, AmpC inh no detg, NS1 inh)
O=C1c2sc3nc4n(c(=O)c3c2CCC1Br)CCCCC4 (stereo not drawn)	Shiga inhibitor 53, CHX counter 31
COc1ccc2oc(C(=O)N(C)CCOc3ccccc3)c(C)c2c1	Shiga inhibitor 83, CHX counter 38
O=C(CN1CCCN(Cc2cccc(F)c2)S1(=O)=O)Nc1ccc2c(c1)OCCO2	none (no result: Shiga inhibitor, CHX counter, AmpC inh no detg, NS1 inh)
COc1cc(-c2nnc(-c3ccco3)o2)ccc1OCc1ccccc1	Shiga inhibitor 59, CHX counter 39
O=C(O)c1cc(O)c2c(c1)[C@@H]([C@H]1c3cc(C(=O)O)cc(O)c3C(=O)c3c(O[C@@H]4O[C@H](CO)[C@@H](O)[C@H](O)[C@H]4O)cccc31)c1cccc(O[C@@H]3O[C@H](CO)[C@@H](O)[C@H](O)[C@H]3O)c1C2=O	AmpC inh no detg 1.3µM (no result: Shiga inhibitor, AmpC detergent, CHX counter, NS1 inh)
COC(=O)c1ccc(COc2ccc3c(C)c(C)c(=O)oc3c2C)o1	Shiga inhibitor 65, CHX counter 15
Cn1cc(/C=C2\C(=O)NC(=O)N(c3ccccc3)C2=O)c2ccccc21	none
CCCc1cc(C(N)=O)c(NC(=O)C2CCCO2)s1 (stereo not drawn)	AmpC detergent inconclusive
Cc1csc2c(N3CCCCC3)ncnc12	CHX counter 29.5
O=C(CS(=O)CC(=O)N(CC(=O)NC1CCCC1)c1ccc2c(c1)OCCO2)Nc1ccc(F)cc1 (stereo not drawn)	none
CC1NC2(C(=O)N(Cc3ccccc3)c3ccccc32)C2C(=O)N(c3ccccc3)C(=O)C12 (stereo not drawn)	AmpC detergent inconclusive, AmpC inh no detg 11.2µM
COc1cc(/C=N/NC(=S)Nc2cccc(S(=O)(=O)N(C)C)c2)ccc1O	Shiga inhibitor 49.0, CHX counter 29.8
CC(=O)N(Cc1cccnc1)Cc1cc2ccccc2[nH]c1=O	none
COc1ccc(NC(=O)NC(=O)c2ccccc2)cc1	CHX counter 25.0 (no result: Shiga inhibitor)
CC(C)c1ccc(S(=O)(=O)c2nnn3c2nc(N2CCCC2)c2sccc23)cc1	none (no result: Shiga inhibitor, CHX counter, AmpC inh no detg, NS1 inh)
Cc1ccc(CNC(=O)C(C)OC(=O)c2cccs2)cc1 (stereo not drawn)	none
CN(C)c1ccc(C(=O)Nc2ccc(CN3CCS(=O)(=O)CC3)cc2)cc1	CHX counter 35.8
COc1cc(/C=C/c2ccc3cccc(OC)c3n2)c(OC(C)=O)c([N+](=O)[O-])c1	AmpC detergent inconclusive
COc1ccccc1NC(=O)c1sc2nc(-c3ccco3)ccc2c1N	CHX counter 20
COc1ccc(NN=Nc2nc3c([nH]2)c(=O)n(C)c(=O)n3C)cc1	Shiga inhibitor 84, CHX counter 40

Compound activity (PubChem BioAssay)
